# CCHF vOTU inh-1 – CCHFV vOTU protease inhibition; Pep-AMC fluorescence; inhibition, % at 11.5 µM; 0.55% of 370,000 active; AID 651958
# BoNT F protease – BoNT F light chain protease inhibition; Multiplex microsphere protease cleavage assay, flow cytometry; inhibition, % at 10 µM; 0.22% of 360,000 active; in the data active = inhibition above about 35%, passing the limit was not always enough
# Autofluor counter – counter-screen for toxin protease inhibitors: compound fluorescence; compound autofluorescence counterscreen, microsphere flow cytometry; active compounds read high; fluorescence intensity (no concentration beside the values); 3.1% of 360,000 active; AID 624483; in the data active = fluorescence intensity above about 16000
# 3CLpro inhibitor – SARS-CoV 3CLpro protease inhibition. P0C6X7. inhibition, % at 6 µM. recombinant SARS-CoV 3CLpro, quenched FRET peptide cleavage. 0.14% of 290,000 active; in the data active = inhibition above about 12%
# Anthrax LF prot – anthrax lethal factor protease inhibition | AID 588501 | P15917 | multiplex microsphere protease cleavage assay, LF | inhibition, % at 10 µM | 0.12% of 360,000 active; in the data active = inhibition above about 30%
# BoNT A protease – BoNT A light chain protease inhibition; multiplex microsphere protease substrate cleavage, flow cytometry; inhibition, % at 10 µM; 0.17% of 360,000 active; AID 588499; in the data active = inhibition above about 30%
# CCHF vOTU inh-2 – CCHFV vOTU protease inhibition, confirmation. shares compounds with CCHF vOTU inh-1. Recombinant CCHFV vOTU, Pep-AMC fluorescence. inhibition, % at 11.5 µM. 17% of 1,900 active. AID 686976
# Hits are given with their value; 0 = inactive; ? = inconclusive; - = no result given. Compounds with a hit are over-represented: about 3.9% of the library has one in this group of screens. Rule as the data show it, unless noted: active = inhibition above about 30%; inactive = the rest.
SMILES,CCHF vOTU inh-1,BoNT F protease,Autofluor counter,3CLpro inhibitor,Anthrax LF prot,BoNT A protease,CCHF vOTU inh-2
CC(C)(C)NC(=O)C(c1ccc(-c2ccccc2)cc1)n1c(=O)c(-c2ccco2)nc2ccccc21 (stereo not drawn),32,-,-,-,-,-,0
C=CCN1C(=O)/C(=C/c2ccc(OC(C)=O)c(OCC)c2[N+](=O)[O-])SC1=S,30,0,0,0,0,0,82
CCCCCC(C)NC(=O)CN1C(=O)NC(C)(c2ccc3ccccc3c2)C1=O (stereo not drawn),32,0,0,0,0,0,0
O=C1NC[C@H](Cc2ccc(O)cc2)N(C[C@@H]2CCCN2C[C@H](Cc2ccc(O)cc2)N2C[C@H](Cc3ccccc3)N(CCc3ccccc3)C(=O)C2=O)C1=O,34,0,0,-,0,0,0
CCOc1ccc(CCN2C(=O)C(=O)N([C@@H](CC(C)C)CN3CCC[C@H]3CN3C(=O)C(=O)NC[C@@H]3Cc3ccc(O)cc3)C[C@@H]2Cc2ccccc2)cc1,30,0,0,-,0,0,0
Cc1no[n+]([O-])c1COc1cccc(/C=N/Nc2nncn2N)c1,109.2,0,0,0,0,0,0
NC(=O)CCC(NC(=O)c1ccc(Cl)cc1)C(=O)O (stereo not drawn),0,0,0,0,0,0,-
CN(C)c1ccc(NC2=C(Cl)C(=O)c3ccccc3C2=O)cc1,56,0,0,0,0,0,0
Cc1cc(F)cc(-c2cc(C(=O)NCc3cccc(Cl)c3)[nH]n2)c1,34,0,0,-,0,0,0
COc1cccc(-c2cc(C(=O)Nc3cccnc3Cl)no2)c1,0,0,0,0,0,0,-
COc1cc(Br)c(C(=O)c2nccc3cc(OC)c(OC)cc23)cc1OC,111.0,?,0,0,0,0,90.0
O=C(c1ccc(C(F)(F)F)cc1)N1CCC(=O)N([C@H](COCc2ccc(Cl)cc2)Cc2ccccc2)CC1,32,0,0,-,0,0,0
Cc1ccc2nc3n(c(=O)c2c1)-c1ccccc1C(=O)NC3Cc1ccc(O)cc1 (stereo not drawn),0,-,-,-,-,-,-
COc1ccc(CNC(=O)COc2ccc(S(=O)(=O)N3CCCCC3)cc2)cc1,0,0,0,0,0,0,-
CCCc1c(-c2cccc(F)c2)ncn1Cc1ccccc1OC,37,0,0,-,0,0,0
O=C(c1ccc(C(F)(F)F)cc1)N1CCC(=O)N([C@H](COCc2ccc(C(F)(F)F)cc2)Cc2ccccc2)CC1,34,0,0,-,0,0,0
CCOc1ccc(CCN2C(=S)N([C@@H](Cc3ccccc3)CN3CCCC3CN3C(=S)NC[C@@H]3Cc3ccccc3)C[C@@H]2Cc2ccc(O)cc2)cc1 (stereo partly drawn),30,0,0,-,0,0,0
O=C(O)c1[nH]c2ccccc2c1C(c1cc(Cl)cc([N+](=O)[O-])c1O)c1c(C(=O)O)[nH]c2ccccc12,46,?,0,0,0,0,0
CCCCc1c(-c2ccccc2OC)ncn1Cc1ccc(F)cc1F,33,-,-,-,-,-,0
COCOc1cccc(CN2CCC(C)(Oc3cccc(OC)c3)C2)c1 (stereo not drawn),0,0,0,-,0,0,-
COc1cccc2c1C(=O)c1c(O)c3c(c(O)c1C2=O)C[C@@](O)(C(=O)CO)C[C@@H]3O[C@H]1C[C@H](N)[C@H](O)[C@H](C)O1,41,0,0,0,0,0,30
O=C1C=C(N2CCOCC2)c2ccccc2C1=O,103,0,0,0,0,0,94
CC1(C)NC(=O)N(CN2C(=O)NC(C)(C)C2=O)C1=O,0,0,0,0,0,0,-
Cn1c(=O)c2[nH]c(CCc3ccncc3)nc2n(C)c1=O,0,0,0,-,0,0,-
COc1ccccc1OCC(=O)Nc1nnc(C2CCCC2)s1,0,0,0,0,0,0,-
SMILES,CCHF vOTU inh-1,BoNT F protease,Autofluor counter,3CLpro inhibitor,Anthrax LF prot,BoNT A protease,CCHF vOTU inh-2
Cc1ccc(CNC(=O)C2CCCC2)cc1,0,0,0,-,0,0,-
Cc1cc(/C=C2\C(=O)NC(=O)N(C)C2=O)c(C)n1-c1ccc2c(c1)OCO2,34,0,0,0,0,0,0
CCCCNc1c2c(nc3c(-c4ccccc4)c(C)nn13)CCC2,30,0,20079,0,0,0,0
CN1C=CC=C/C1=C1/SC(=S)N(Cc2ccccc2)C1=O,0,0,0,0,0,0,-
CCOC(=O)N1CCN(C(=O)c2ccc(NC(C)=O)cc2)CC1,0,0,0,0,0,0,-
COc1ccc(/C=C(/NC(=O)c2ccccc2)C(=O)NCCCn2ccnc2)cc1OC,0,0,0,0,0,0,-
COc1ccc(NC(=O)c2cc(S(=O)(=O)N3CCOCC3)ccc2C)cc1S(=O)(=O)N1CCCCC1,0,0,0,-,0,0,-
Cc1cccc(NC(=O)CSc2nc(NS(=O)(=O)c3ccccc3)cc(=O)[nH]2)c1,0,0,0,0,0,0,-
NC(=O)C1CCN(C2=C(Cl)C(=O)c3ccccc3C2=O)CC1,58,0,0,0,0,0,83
FC(F)(F)Oc1ccc(NC2=NCCCS2)cc1,44.3,0,0,0,0,0,0
Cn1c(=O)n(CCC(=O)O)c2ccccc21,0,0,0,0,0,0,-
O=C(NCCCl)Nc1cccc(Br)c1,0,0,0,0,0,0,-
O=C1CC2(CCN(C(=O)c3c(F)cccc3Cl)CC2)Oc2ccccc21,0,0,0,-,0,0,-
CCN(CC)CCn1c2ccccc2c2nc3ccc([N+](=O)[O-])cc3cc21,0,0,0,0,0,0,-
Cc1cc(C(=O)Nc2cccc(S(=O)(=O)N3CCOCC3)c2)c2ccccc2n1,35.5,0,0,-,0,0,0
NS(=O)(=O)c1ccc(CCNC(=O)C(=O)c2cn(CC(=O)N3CCOCC3)c3ccccc23)cc1,0,0,0,0,0,0,-
O=C1OC(c2cccs2)=N/C1=C\c1ccc(-c2ccccc2Cl)o1,31.9,0,0,0,0,0,0
CCCCNC(=S)NNC(=O)c1cc(-c2cccnc2)nc2ccccc12,35,0,0,0,0,0,0
O=C(NC1CCCCN(Cc2cccc(C(F)(F)F)c2)C1=O)c1ccc(F)c(F)c1 (stereo not drawn),0,-,-,-,-,-,-
CCN1C(=O)C(=O)N(CC(=O)N(C)CC(=O)Nc2ccccc2C(F)(F)F)C1=O,0,0,0,-,0,0,-
O=C1C(Cl)=C(Nc2ccc3cn[nH]c3c2)C(=O)c2ccccc21,87,0,0,0,0,0,80
CC1COCC(C)N1C1=C(Cl)C(=O)c2ccccc2C1=O (stereo not drawn),87,0,0,-,0,0,90
C/C(=N\NC(=O)c1ccccc1-n1cccc1)c1ccccn1,37.0,0,0,-,0,0,0
COc1ccc(/C=N/N2CCN(c3ccccc3OC)CC2)cc1Br,0,?,0,0,0,0,-
CCCCN(CC(O)COc1cccc(C)c1)CC(O)COc1cccc(C)c1 (stereo not drawn),31,0,0,0,0,0,0

# High-throughput results as filed in PubChem.
